Sampled rows, rich in hits. Any-hit rate of the full collection: about 2.4%.
D2 PAM-1 – human D2 receptor positive allosteric modulation | DiscoveRx D2 beta-arrestin cells, luminescence, 90 min; 100% = 57 uM dopamine signal | P14416 | AID 624464 | potentiation, % (concentration not given with the values) | 360,000 tested, 0.23% active; in the data active means potentiation above about 50%; inconclusive means mostly about 30% to 49%
Target sequence (P14416 whole entry, looked up): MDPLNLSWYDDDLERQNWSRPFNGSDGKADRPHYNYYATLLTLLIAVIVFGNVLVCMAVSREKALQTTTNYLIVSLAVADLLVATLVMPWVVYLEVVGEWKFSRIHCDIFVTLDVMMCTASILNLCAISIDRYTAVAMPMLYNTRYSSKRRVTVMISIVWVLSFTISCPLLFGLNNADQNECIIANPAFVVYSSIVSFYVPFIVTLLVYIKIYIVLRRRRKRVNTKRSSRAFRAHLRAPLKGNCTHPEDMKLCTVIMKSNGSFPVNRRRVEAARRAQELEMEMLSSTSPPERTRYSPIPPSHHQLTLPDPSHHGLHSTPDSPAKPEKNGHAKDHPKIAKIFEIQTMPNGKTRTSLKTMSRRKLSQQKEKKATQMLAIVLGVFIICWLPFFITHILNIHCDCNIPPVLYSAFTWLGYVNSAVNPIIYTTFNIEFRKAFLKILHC
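PathHunter beta-arrestin assay in DiscoveRx D2 cells. Compounds were added with an EC20 of dopamine (50 nM final) for 90 min at 37 deg C. Luminescence was read 1 h after detection reagent, with 57 uM dopamine as the EC100 control.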
D2 ag-1 – human D2 receptor agonism in beta-arrestin assay; P14416; DiscoveRx PathHunter D2 beta-arrestin, luminescence, 90 min; 100% = 57 uM dopamine signal; activation, % (no concentration beside the values); 360,000 tested, 0.084% active; AID 624465; in the data active means activation above about 40%; inconclusive means between about 15% and that limit
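Agonist mode: compounds alone added to overnight-plated D2 PathHunter cells for 90 min at 37 C, with 57 uM final dopamine (EC100) defining full response. Beta-arrestin recruitment detected by chemiluminescent reagent, read after 1 h at ambient temperature.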
D2 antag – antagonizes the human D2 dopamine receptor; P14416; HEK293 TREx D2 cells, calcium flux, dopamine EC80; inhibition, % at 10 µM; 340,000 tested, 2% active; in the data active means inhibition above about 30%; inactive means below that, where a call was filed; further: 0% is about no effect
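Cells plated overnight at 30 C with tetracycline; no-wash calcium dye, 30–90 min RT; 10 s baseline; compound pinned; 180 s read; EC80 dopamine added; another 180 s read.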
D2 ag-2 – D2 dopamine receptor (human) agonism. P14416. HEK293 T-REx D2 cells, calcium flux agonist mode. activation, % at 2 µM. 340,000 tested, 0.53% active;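 active means activation over 3 SD above normal in the single-dose calcium agonist read, cut at about 30% in these data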; further: 0% is about no effect
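Calcium-flux readout, 1 cycle/sec over 180 s following compound pin transfer, in inducible HEK293 Trex D2 cells (force-coupled); dopamine controls included. Positive calcium responses during this window marked compounds as potential agonists.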
D2 PAM-2 – D2 dopamine receptor (human) potentiation | HEK293 T-REx D2, calcium flux, EC20 dopamine potentiation | potentiation, % at 10 µM | 340,000 tested, 0.34% active | AID 485347;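 active means potentiation over 3 SD above the plate norm, cut at about 30% in these data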; further: 0% is about no effect
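Tetracycline-induced HEK293 T-REx cells force-coupled to calcium signalling expressed D2; compounds were pin-added after a 10 s baseline, read kinetically 180 s, then an EC20 dopamine challenge followed with a further 180 s calcium read.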
Starred values were filed as active, the others as inactive; ? = inconclusive; / = no result shown.

SMILES	D2 PAM-1	D2 ag-1	D2 antag	D2 ag-2	D2 PAM-2
COC(=O)c1ccc(C2c3c(oc4ccc(C)cc4c3=O)C(=O)N2Cc2ccc3c(c2)OCO3)cc1 (stereo not drawn)	/	/	/	-0.4	5.0
Cc1cccc(NC(=O)c2nc[nH]c2C(=O)N2CCc3ccccc3C2)c1	-25.1	-1.3	85.9*	-0.1	-27.5
Cc1cc(C)c(C#N)c(N2CCN(CCOc3ccc(Cl)cc3)CC2)n1	-42.1	2.0	121.1*	1.0	-23.6
COc1ccc(OC)c(S(=O)(=O)Nc2cccc3c(O)cccc23)c1	1.4	1.9	/	/	/
COc1ccc(NC(=O)CSc2nc3c(c(=O)n2-c2ccc(F)cc2)SCC3)c(OC)c1	-20.2	-4.4	37.7*	0.4	3.5
O=C(CCl)Nc1ncc(S(=O)(=O)c2ccc([N+](=O)[O-])cc2)s1	5.8	?	/	/	/
CCn1c2ccc(OC)cc2c2nc3ccccc3nc21	-11.9	-2.1	-6.0	-0.6	31.4*
Cc1cc2nc3c(=O)n(CCc4ccccc4)c(=O)[nH]c3nc2cc1N	17.7	7.9	-13.3	95.3*	-8.2
CCc1ccc(OCC(=O)NNC(=O)c2ccc(NC(=O)C3CC3)cc2)cc1	-14.3	2.7	30.5*	-0.2	5.8
CCOc1ccc(NC(=O)C2CCC(CNS(=O)(=O)c3ccc4c(c3)CCCC(=O)N4)CC2)cc1 (stereo not drawn)	/	/	/	0.4	11.8
Cc1ccc(OCCN2CCN(c3nc(NCc4ccco4)c4ccccc4n3)CC2)cc1	-34.8	1.9	37.6*	0.2	-26.4
OC1(c2ccc(Cl)cc2)CCN(Cc2cn[nH]c2-c2ccc(F)cc2)CC1	-16.4	2.0	56.4*	3.1	-19.6
COc1c(Cl)cc(Cl)cc1C(=O)Nc1cccc(-c2nc3ccccc3o2)c1C	/	/	/	-1.0	5.2
CCc1ccc(NC(=O)C2CCN(S(=O)(=O)c3c(C)noc3/C=C\c3ccc(OC)cc3)CC2)cc1	/	/	/	0.6	13.6
Cc1ccc(S(=O)(=O)N(C)Cc2ccccc2)cc1C(=O)N1CCCCC1	-15.5	-3.6	-11.2	0.9	-2.5
O=C(CN1CCN(S(=O)(=O)c2ccc(Cl)cc2)CC1)Nc1ccc(F)cc1F	0.7	-1.5	39.0*	1.2	-7.2
CCOC(=O)CC(NC(=O)N1CCC(CN2CCC(C)CC2)CC1)c1ccccc1 (stereo not drawn)	/	/	/	0.6	-1.1
CCN(CC)c1ccc2cc(-c3nc4ccccc4n3C)c(=O)oc2c1	6.5	1.6	39.6*	71.6*	-8.3
Cc1nc2ccc(NC(=O)c3ccc([N+](=O)[O-])cc3[N+](=O)[O-])cc2s1	51.6*	?	-3.0	0.2	-9.1
CCNC(=O)COC(=O)CCC(=O)c1cccs1	-3.9	0.8	51.3*	-1.6	-6.3
CN(c1ccc(C(=O)Nc2ccc(CC#N)cc2)cc1)S(C)(=O)=O	0.2	-2.8	40.7*	0.2	3.8
COc1ccccc1N1CCN(CC(O)COCc2cccs2)CC1 (stereo not drawn)	-10.3	-1.3	80.7*	1.8	-32.9
CCOC(=O)CN1CC23C=CC(O2)C(C(=O)NC2CCCC2)C3C1=O (stereo not drawn)	0.0	0.5	-6.9	-1.0	45.5*
CCOc1ccccc1N1CCN(C/C=C/c2ccc(N(C)C)cc2)CC1	-33.7	0.4	78.8*	0.2	-20.6
O=C(Nc1ccc2c(c1)OCO2)NC1CCN(Cc2ccccc2)CC1	-15.9	-4.8	46.4*	0.0	-32.7
SMILES	D2 PAM-1	D2 ag-1	D2 antag	D2 ag-2	D2 PAM-2
Nc1ccc2nc(CCc3ccccc3)[nH]c2c1	-2.3	-1.0	-8.8	-0.5	-0.5
COC(=O)c1ccccc1NC(=O)c1ccc2c(c1)CCN2S(=O)(=O)c1ccc(C)cc1	/	/	/	1.3	-2.1
CC[N+](C)(C)CC/C=C1/c2ccccc2Sc2ccc(Cl)cc21	-19.1	-5.4	15.4	-1.7	-15.0
NC(=O)CC(NC(=O)c1ccccc1)c1ccc(NCC2CC2)c([N+](=O)[O-])c1 (stereo not drawn)	-9.2	-6.1	6.8	0.2	-0.6
Cc1ccc2cccc(NC(=S)NC(=O)c3ccccc3)c2n1	-12.8	-2.6	4.4	0.0	33.0*
O=C(COC(=O)/C=C/c1ccc(S(=O)(=O)N2CCOCC2)cc1)NCc1ccc(Cl)cc1	-14.3	-5.2	46.5*	0.5	-15.3
CC(C)OCCCNC(=O)Cc1ccc(F)cc1	-3.3	-1.3	57.1*	0.9	-20.4
CC(C)(C)CC(C)(C)N=C1NS(=O)(=O)c2cc([N+](=O)[O-])ccc21	29.3	?	15.1	0.6	7.9
CCOC(=O)NN1C(=O)c2ccccc2NC1c1ccccn1 (stereo not drawn)	-10.1	-18.8	37.7*	1.1	/
COc1ccc(Cl)cc1NC(=O)c1ccccc1C	-25.9	-3.3	32.4*	-1.3	-0.3
Cc1cc(NC(=O)CN2C(=O)N(C)C3(CCCCC3)C2=O)ccc1Br	0.0	-1.7	33.4*	1.0	-11.8
CCC(Cc1ccccc1)NC(=O)c1ccc2nc(N3CCC(C)CC3)sc2c1 (stereo not drawn)	/	/	/	0.6	/
CCSc1oc(-c2ccco2)nc1S(=O)(=O)c1ccc(F)cc1	-7.4	-2.7	-7.4	-0.5	15.8
CCCCN(C)c1nc2c(S(=O)(=O)c3ccc(CC)cc3)nnn2c2ccc(Cl)cc12	/	/	/	0.1	-2.4
CCOc1cccc2sc(N(Cc3cccnc3)C(=O)c3ccco3)nc12	/	/	/	-0.5	13.2
CCOc1ccc(CC(=O)Nc2c(C(=O)c3ccc(C)cc3)oc3ccccc23)cc1OCC	/	/	/	-0.2	13.7
Cc1cc(NC(=O)CCN2CCC(C)CC2)ccc1Br	-66.3	-3.3	39.1*	0.6	-11.1
N=c1c(C(=O)NCc2ccco2)cc2c(=O)n3ccccc3nc2n1Cc1ccccc1	-32.1	-3.3	37.8*	-0.2	-21.5
CC1(C)S[C@@H]2[C@H](NC(=O)C(C(=O)O)c3ccccc3)C(=O)N2[C@H]1C(=O)O (stereo partly drawn)	5.2	-5.8	32.8*	1.2	7.7
CC(C)(C)c1ccc2c(c1)N(CC(=O)O)C(=O)CO2	5.3	-1.4	-14.1	0.2	3.9
COc1ccccc1N(CC(=O)NCCSc1ccccc1)S(=O)(=O)c1ccc(C)cc1	/	/	/	0.7	/
CCCc1nnc(-c2cc(OC)c(OC)c(OC)c2)o1	11.8	-2.6	30.0*	-1.0	8.8
CC1CCN(CCOCCOc2ccccc2Br)CC1	-17.9	-4.2	13.4	1.7	-28.1
N#CC(C(=O)NC1CCCCC1)c1nc2ccccc2nc1N1CCOCC1 (stereo not drawn)	/	/	-1.4	-0.6	-1.9
COc1ccc(C(c2nnnn2C2CCCC2)N2CCC(C)CC2)cc1 (stereo not drawn)	-19.4	-6.0	-4.0	-0.8	30.2*
COc1cccc(OCC(O)CN2CCC(Cc3ccccc3)CC2)c1 (stereo not drawn)	-32.7	-0.7	-9.8	10.1	-24.8
O=C(Nc1ccc2c(c1)OCO2)C1CCN(Cc2cc3c(cc2O)OCO3)CC1	-18.1	-5.0	35.0*	-4.2	-16.3
COCCNc1nc2c(c(=O)n(C)c(=O)n2C)n1Cc1cccc(C)c1	0.9	1.5	-6.1	0.6	7.7
COc1ccc(NC(=O)CN2CCN(S(=O)(=O)c3ccc(Br)cc3)CC2)c(OC)c1	-5.4	1.0	-9.6	0.0	-7.5
COC(=O)CSc1nc2ccccc2nc1SCC(=O)OC	-11.9	0.3	-7.2	0.7	31.1*

High-throughput results deposited in PubChem by National Center for Advancing Translational Sciences (NCATS).
